These results are taken from PubChem BioAssay (NCATS).

Inconclusive results are not listed. A number with no mark means an inactive call. Calls of active or inactive are those of the source. Calls come from the whole dose curve; as a rule, active = well fitted curve in the direction sought with a large enough effect; inconclusive = small, poorly fitted or top-dose-only effect, or another doubt; inactive = no such curve, though single readings can be large; an effect the other way counts as inactive or inconclusive.

For one assay, the system named is CRL-7250. As to the kind of experiment: Cytotoxic Profiling of Annotated Libraries Using Quantitative High-Throughput Screening (AID 1296008). For max response: % is set by controls: 0 for no effect and ±100 for the full control effect. Note: nearly all actives have a fitted effect of over 60% in size. Note: potency is the fitted concentration of half-maximal effect. Particulars: Five cell lines viability, CellTiter-Glo ATP luminescence, 48-72 h; max response: stronger effect = lower value. In outline:
(§1)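 Compounds were pin-transferred onto cells and incubated 48 or 72 hr at 37 degree Celsius, 95% humidity. CellTiter-Glo was added, plates sat 10 min at room temperature, then ATP-coupled luminescence was imaged as the viability read-out.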

For the next assay, the system named is HEK293. The description is as above. The settings on record: Five cell lines viability, CellTiter-Glo ATP luminescence, 48-72 h; max response: stronger effect = lower value. In outline:
as §1

The test system of assay [1] is HaCat. The description is as above. The settings on record: Five cell lines viability, CellTiter-Glo ATP luminescence, 48-72 h; max response: stronger effect = lower value. The procedure, abridged:
as §1

Another assay relates to CAOV3. As to the kind of experiment: Primary qHTS to identify gynecologic anti-cancer compounds using libraries of approved drugs and bioactive compounds (AID 1345084). Note: nearly all actives have a fitted effect of over 55% in size. Note: potency is the fitted concentration of half-maximal effect. Particulars: Gynecologic cancer cell panel viability, ATPlite luminescence, 48 h; series mostly up to 57.5 µM. The procedure, abridged: (§2)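 Luminescence from the ATPlite ATP-monitoring reagent indicates viable cell number; lower signal means cytotoxicity. Cells received compound 16 h after seeding and were exposed for 48 h across five concentrations.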

The subject of the next assay is HeLa. Described as above. Particulars: Gynecologic cancer cell panel viability, ATPlite luminescence, 48 h; series mostly up to 57.5 µM. The procedure, abridged: as §2
Another assay deals with JEG-3. The assay is described as above. The settings on record: Gynecologic cancer cell panel viability, ATPlite luminescence, 48 h; series mostly up to 57.5 µM. In outline:
as §2

A further assay has as its system PA-1. Described as above. Particulars: Gynecologic cancer cell panel viability, ATPlite luminescence, 48 h; series mostly up to 57.5 µM. The procedure, abridged:
as §2

The subject of assay [2] is NIH3T3. As to the kind of experiment: Cytotoxic Profiling of Annotated Libraries Using Quantitative High-Throughput Screening (AID 1296008). For max response: % is set by controls: 0 for no effect and ±100 for the full control effect. Note: nearly all actives have a fitted effect of over 60% in size. Note: potency is the fitted concentration of half-maximal effect. Particulars: Five cell lines viability, CellTiter-Glo ATP luminescence, 48-72 h; max response: stronger effect = lower value. In outline: as §1
In a further assay the test system is C33A. As to the kind of experiment: Primary qHTS to identify gynecologic anti-cancer compounds using libraries of approved drugs and bioactive compounds (AID 1345084). Note: nearly all actives have a fitted effect of over 55% in size. Note: potency is the fitted concentration of half-maximal effect. The settings on record: Gynecologic cancer cell panel viability, ATPlite luminescence, 48 h; series mostly up to 57.5 µM. The procedure, abridged: as §2
A further assay has as its system CASKI. The assay is described as above. Particulars: Gynecologic cancer cell panel viability, ATPlite luminescence, 48 h; series mostly up to 57.5 µM. The procedure, abridged: as §2
In another assay the test system is Es-2. Described as above. The settings on record: Gynecologic cancer cell panel viability, ATPlite luminescence, 48 h; series mostly up to 57.5 µM. The procedure, abridged: as §2
A further assay relates to Hek293T. The assay is described as above. Particulars: Gynecologic cancer cell panel viability, ATPlite luminescence, 48 h, control line for the selectivity index; series mostly up to 57.5 µM. In outline: as §2
In the next assay the test system is OV90. The assay is described as above. The settings on record: Gynecologic cancer cell panel viability, ATPlite luminescence, 48 h; series mostly up to 57.5 µM. The procedure, abridged:
as §2

The test system of assay [3] is NIH3T3. As to the kind of experiment: qHTS assay to identify novel small-molecules to repurpose for Merkel cell carcinoma treatment (AID 1296009). Note: nearly all actives have a fitted effect of over 60% in size. The settings on record: MCC and control cell lines, CellTiter-Glo viability, 72 h; series mostly up to 44.8 µM. The procedure, abridged:
(§3)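 Luminescence from CellTiter-Glo, read 10 min after addition at room temperature, reported viability following a 72 hr, 37 degree celsius treatment with NPC or MIPE compounds in titration; values normalized to plate controls.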

For assay [4], the system named is HACAT. The description is as above. The settings on record: MCC and control cell lines, CellTiter-Glo viability, 72 h; at 44.8 µM (top of the series) unless noted. In outline:
as §3

Regarding `Cc1csc2c(N[C@@H](C)CN3CCN(S(=O)(=O)c4ccc(Cl)c(Cl)c4)CC3)ncnc12`, the Potency in the assay with CRL-7250 is 0.259 µM (active); in the assay with HEK293, 0.366 µM (active); in the assay with HaCat [1] it was 2.91 µM (active). Also, the Potency entry in the assay with CAOV3, with HeLa, in the assay on JEG-3 and in the assay with PA-1 was “inactive” each time.

In the case of `CCOc1cc(C(C)(C)C)ccc1C1=N[C@@](C)(c2ccc(Cl)cc2)[C@@](C)(c2ccc(Cl)cc2)N1C(=O)N1CCN(CC(=O)N2CCOCC2)CC1`, the Potency with CRL-7250 is 14.8 µM (active); in the assay with HEK293 it was 4.17 µM (active); with NIH3T3 [2], 10.1 µM (active); with PA-1 it was 10 µM (active). The Potency entry in the assay on C33A, in the assay with CAOV3, in the assay with CASKI, in the assay on Es-2, in the assay with Hek293T and with JEG-3 was “inactive” in each case. In addition, in the assay on OV90, the Potency result was “inactive”.

For the molecule `COc1ccc(-c2cc3onc(-c4ccncc4)c3c(=O)n2C)cc1`, the Potency in the assay on CRL-7250 is 0.651 µM (active); in the assay with HEK293, 1.3 µM (active). Besides, in the assay with HaCat [1], the max response was -2.33%. For the same molecule, the Potency result with PA-1 is “inactive”.

Regarding `O=C(NCCCc1ccccc1)c1cccc(-c2cc(O)c3ncccc3c2)c1`, the figures for the Potency in the assay with CRL-7250, in the assay with HEK293 and in the assay on HaCat [1] were 5.17 µM (active), 20.6 µM (active) and 25.9 µM (active), respectively. Further, the Potency entry in the assay on CAOV3 and with CASKI was “inactive” in each case.

`Cc1nnc(C[C@@H]2C=C(c3ccc(Cl)cc3)c3ccccc3-n3c(C)nnc32)o1`: the Potency in the assay with CRL-7250 was 0.651 µM (active); in the assay on HEK293 it was 1.16 µM (active); with Es-2, 12.6 µM (active); in the assay on OV90, 20 µM (active). The max response in the assay on HaCat [1] is -1.46%. The Potency result in the assay on CASKI is “inactive”.

In the case of `CC(C)(O)/C=C/C(=O)[C@](C)(O)[C@H]1[C@H](O)C[C@@]2(C)[C@@H]3CC=C4[C@@H](C[C@H](O[C@@H]5O[C@H](CO)[C@@H](O)[C@H](O)[C@H]5O)C(=O)C4(C)C)[C@]3(C)C(=O)C[C@]12C`, the values for the max response in the assay with CRL-7250 and with HEK293 were -1.87% and -10.4%, respectively. The outcome in the assay with NIH3T3 [2] was inactive. The Potency result in the assay on NIH3T3 [3], in the assay with C33A, with CASKI, in the assay with Es-2, in the assay on HeLa and with Hek293T was “inactive” in each case. The Potency entry with JEG-3, in the assay on OV90 and with PA-1 was “inactive” in each case.

As to `Cc1cc2c(cc1N1C(=O)c3cccc4c(CCCO)ccc(c34)C1=O)n(C)c(=O)n2C`, the max response with CRL-7250 is -31.8%; in the assay on HEK293, -71.7%. For the same molecule, the Potency with NIH3T3 [2] is 1.53 µM (active). In addition, the Potency result in the assay with C33A, in the assay with CAOV3, in the assay with CASKI, in the assay on Es-2, in the assay with HeLa and in the assay with Hek293T was “inactive” each time. Besides, the Potency result in the assay on JEG-3, with OV90 and in the assay on PA-1 was “inactive” throughout.

In the case of `Nc1ncnc2c1nc(Cl)n2C1OC2COP(=O)(O)OC2C1O` (centres undefined), the Potency in the assay on CRL-7250 is 6.51 µM (active); in the assay with HEK293, 1.64 µM (active); in the assay with NIH3T3 [2], 5.8 µM (active); in the assay on C33A, 7.94 µM (active); with CAOV3 it was 5.62 µM (active); with Es-2 it was 10 µM (active). Further, the Potency in the assay with HeLa was 11.2 µM (active); with Hek293T, 10 µM (active); with JEG-3, 15.8 µM (active); in the assay with PA-1, 8.91 µM (active).

Take `COc1cc(CCC2=NN=C(NC(=O)c3ccc(N4C[C@@H](C)N[C@@H](C)C4)cc3)C2)cc(OC)c1`: the figures for the Potency in the assay on CRL-7250, in the assay on HEK293 and in the assay on HeLa were 10.3 µM (active), 18.4 µM (active) and 20 µM (active), respectively. Further, in the assay on HaCat [1], the max response is -66.4%.

For `O=C1C(Cc2ccc(O)cc2)N2C(=O)CCN(C(=O)NCc3ccccc3)C2CN1Cc1cccc2ccccc12` (centres undefined), the Potency in the assay with CRL-7250 was 4.61 µM (active); in the assay on HEK293 it was 4.11 µM (active); in the assay on HaCat [1] it was 5.8 µM (active); in the assay on Es-2, 8.91 µM (active). The Potency entry with CASKI and with JEG-3 was “inactive” each time.

For `C=C1C(=O)O[C@@H]2C[C@H](C)[C@@H]3CC(=O)C(C)=C3C[C@H]12`, the Potency is 10.3 µM (active) in the assay on CRL-7250, 8.2 µM (active) in the assay on HEK293, 14.6 µM (active) in the assay with HaCat [1] and 28.2 µM (active) in the assay with C33A. In addition, the Potency entry in the assay on HeLa is “inactive”.

As to `Cn1c(=O)c2c(ncn2Cc2ccc(C(C)(C)C)cc2)n(C)c1=O`, the Potency with CRL-7250 is 1.3 µM (active); with HEK293 it was 1.64 µM (active); in the assay on JEG-3 it was 14.1 µM (active); with OV90 it was 10 µM (active). The max response with HaCat [1] is -22.1%. The Potency entry with CAOV3 is “inactive”.

Turning to `COC1CC(O[C@H]2CC[C@]3(C)C4CC[C@@]5(C)C(=O)[C@]4(CC[C@@H]3C2)CC[C@@H]5C2=CC(=O)OC2)OC(C)C1OC1OC(COC2OC(CO)C(O)C(O)C2O)C(O)C(O)C1O` (some centres undefined), the Potency with CRL-7250 was 1.55 µM (active); with HEK293, 1.23 µM (active); in the assay on C33A it was 2.82 µM (active); in the assay on Es-2 it was 2.82 µM (active); in the assay with PA-1 it was 3.16 µM (active). For the same molecule, the molecule was called inactive with NIH3T3 [2]. Moreover, the outcome in the assay on NIH3T3 [3] is “inactive [at 9.27 µM]”.

Take `O=C(Nc1cccnn1)N1CCN(c2nccc(-c3ccc(F)c(F)c3)n2)CC1`: the figures for the max response with CRL-7250, in the assay with HEK293 and with NIH3T3 [2] were -5.59%, -4.09% and -4.62%, respectively. The Potency result in the assay with C33A, with CAOV3, in the assay with CASKI, in the assay on Es-2, in the assay with HeLa and with Hek293T was “inactive” each time. For the same molecule, the Potency result in the assay on JEG-3, with OV90 and in the assay on PA-1 was “inactive” each time.

Turning to `CN1CCN(Cc2ccc(NC(=O)Cc3ccc(Oc4cc(NC(=O)C5CC5)ncn4)cc3)cc2C(F)(F)F)CC1`, the Potency is 5.8 µM (active) with CRL-7250; 7.94 µM (active) with Es-2; 7.08 µM (active) with HeLa; 4.47 µM (active) in the assay on OV90; 5.62 µM (active) with PA-1. The max response in the assay with HEK293 is -105%; in the assay on HaCat [1], -122%.

For the molecule `N#Cc1ccc(O[C@@H]2c3ccccc3C[C@H]2N2CCC[C@@H](N)C2)c(Cl)c1`, the max response in the assay with CRL-7250 was -27.9%. Besides, the Potency with HEK293 is 20.6 µM (active). Moreover, the molecule was called inactive in the assay with HaCat [1] and in the assay on HACAT [4]. The Potency result with C33A, in the assay on HeLa, with Hek293T, in the assay with JEG-3, with OV90 and in the assay with PA-1 was “inactive” in each case.
